Results on ten compounds are retold here after PubChem BioAssay.

Values joined by “and” are separate entries in the source; they are usually repeats but may differ in a detail not shown here. Equal values may be shown once. Active and inactive are the calls of the source. Unless noted, no stated cut-off is given here; in the data, active means inhibition above about 80%; inactive means the rest.

Assay [1] in a line: LFS_MB_1R medulloblastoma cell growth inhibition, synergistic combos for chromothripsis tumors, cisplatin or BGB combos (AID 1671452).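 Further: cells exposed for 96 hours before readout.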 To be noted: LFS_MB_1R medulloblastoma cells, stronger effect = higher value.
Assay [2] can be described thus: CRL2098 osteosarcoma cell growth inhibition, synergistic combos for chromothripsis tumors, BGB or cisplatin IC20 combos (AID 1671454).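 Further: cells exposed for 96 h before readout; 0% = vehicle DMSO and 100% = killing by high DMSO.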 To be noted: CRL2098 osteosarcoma cells, drug combinations, stronger effect = higher value.
Assay [3] is described as follows: HD-MB03 medulloblastoma cell growth inhibition, synergistic combos for chromothripsis tumors, BGB or cisplatin IC20 combos (AID 1671455; in the data active means inhibition above about 83%;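 further: 0% = vehicle DMSO and 100% = high DMSO as cytotoxic control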). To be noted: HD-MB03 medulloblastoma cells, stronger effect = higher value.
Assay [4] in a line: UWB1.289 ovarian carcinoma cell growth inhibition, synergistic combos for chromothripsis tumors, BGB or cisplatin combos (AID 1671456).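 Further: cells exposed to compound for four days; 0% = vehicle DMSO and 100% = killing by high DMSO.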 To be noted: UWB1.289 ovarian carcinoma cells, stronger effect = higher value.
Assay [5] in a line: LFS_MB_2R medulloblastoma cell growth inhibition, synergistic combos for chromothripsis tumors, cisplatin combos (AID 1671457).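 Further: cells exposed to compound for four days before readout.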 To be noted: LFS_MB_2R medulloblastoma cells, stronger effect = higher value.
Assay [6] in a line: UWB1.289_BRCA1 ovarian cancer growth, cell-based, BGB or cisplatin combinations (AID 1671459). To be noted: UWB1.289 BRCA1 ovarian carcinoma, drug combinations, stronger effect = higher value.
Assay [7] in a line: human astrocyte viability loss, single and combined drugs, cytotoxicity control for chromothriptic childhood tumor combination screen, cell-based, BGB or cisplatin IC20 combos (AID 1671460).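 Further: cells exposed to compounds for 96 hours before viability readout; 0% = vehicle and 100% = killing control.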 To be noted: Human astrocytes, drug combinations, stronger effect = higher value.
A short description of assay [8]: growth inhibition of CRL1545 osteosarcoma cells, cell-based, cisplatin and BGB IC20 combos (AID 1671464).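 Further: cells exposed to compound for 96 hours before readout; 0% = vehicle DMSO and 100% = high DMSO killing control.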 To be noted: stronger effect = higher value.
Assay [9] is described as follows: circadian clock period modulators, cell-based, LOPAC library, luminescence reporter (AID 2774; call rule not given here;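 further: values are relative to mean of DMSO wells on each plate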). To be noted: circadian reporter cells, at 7 µM, actives lie on both sides.
The test system of assay [10] is Hepatitis C virus NS3 helicase. The assay can be described thus: HCV NS3 helicase inhibitors, primary screen, biochemical, fluorescence polarization, LOPAC1280 library (AID 687035; in the data active means inhibition above about 37%). As to conditions: Purified HCV NS3 helicase, Cy5-dT15 ssDNA binding fluorescence polarization; stronger effect = higher value; concentration not given here.
Assay [11] can be described thus: Cy5 fluorescence quenching or enhancement artefacts, artefact control for HCV NS3 helicase inhibitor project, biochemical, LOPAC1280 (AID 687037; call rule not given here). To be noted: Cy5-DNA-NS3h complex fluorescence interference counterscreen. (Counterscreens check selectivity or assay interference.)
The nature of assay [12]: phospholipid biosynthesis inhibitors in animal cells, primary screen, cell-based, LOPAC library, screen 4 (AID 1347384; call rule not given here). As to conditions: phospholipid biosynthesis inhibition screen, at 10 µM.
Assay [13] is described as follows: viability rescue of complex I mutant cybrids, primary screen, cell-based, galactose medium, ATP luminescence (AID 1645843;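 active means z-score of at least 1.8 in each of two replicates, scored against plate mean and spread of sample wells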;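 further: positive z means more ATP and so rescue of galactose-driven cybrid death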). As to conditions: complex I mutant cybrid cells, 72 h, stronger effect = higher value.
The target of assay [14] is NAD(+) hydrolase SARM1 (Homo sapiens) (UniProt Q6SZW1). Briefly: SARM1 TIR NADase inhibitors, cell lysate, NAD-Glo luminescence (AID 1508614;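 active means compound whose remaining NAD level is above about 45 nM, limit read from the data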). To be noted: SAM-TIR HEK293T lysate NADase, at 1 µM, stronger effect = higher value.
Assay [15] is described as follows: hESC survival regulators, cell-based (AID 493140; call rule not given here;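 further: cells exposed to compounds for four days before counting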). To be noted: human embryonic stem cell survival screen; stronger effect = higher value.
A short description of assay [16]: liver-stage malaria parasite growth inhibition, primary screen, cell-based, HepG2, luciferase luminescence, HepG2 viability (AID 624349; in the data active means parasite load remaining mostly below about 12%, no sharp cut-off; inactive means mostly above about 10%;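 further: 100% = mean of DMSO negative control wells on the same plate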). As to conditions: P. berghei liver stage in HepG2, luciferase luminescence, concentration not given here; parasite load remaining: stronger effect = lower value; viability: measured here: HepG2 viability without parasites.
In assay [17] the target is Mitogen-activated protein kinase 7 (Homo sapiens) (UniProt Q13164). The assay can be described thus: ERK5 transactivation activators in reporter cells, primary screen, cell-based, HTS (AID 1508626;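 active means luciferase signal above three times the same-plate solvent-only control wells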;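 further: luciferase driven by Gal4-ERK5 fusion binding five Gal4 sites before minimal TATA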). To be noted: HeLa Gal4-ERK5 transactivation, 18 h, at 5 µM, stronger effect = higher value.
The nature of assay [18]: kinase inhibitors against Plasmodium liver-stage infection, cell-based, known kinase inhibitor set, luminescence, hepatoma host viability (AID 624392; call rule not given here;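 further: infected cells incubated roughly two days before readout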). To be noted: Plasmodium liver stage in hepatoma cells, luciferase luminescence, concentration not given here; liver cell % of control: measured here: host liver cell viability; parasite % of control: stronger effect = lower value.
Where [19] appears, read: measured here: combination with BGB IC40, at 0.05 µM.
Where [20] appears, read: measured here: combination with cisplatin, at 0.5 µM.
The mark [21] stands for this setting: measured here: combination with cisplatin, at 5 µM.
The mark [22] stands for this setting: measured here: combination with BGB at IC20, at 0.5 µM.
[23] abbreviates: measured here: combination with cisplatin at IC20, at 0.5 µM.
The mark [24] stands for this setting: measured here: combo with BGB at IC20, at 0.5 µM.
Setting [25] is: measured here: combo with cisplatin at IC20, at 0.5 µM.
[26] abbreviates: measured here: inhibition with BGB combination, at 0.05 µM.
[27] abbreviates: measured here: inhibition with cisplatin combination, at 0.05 µM.
The mark [28] stands for this setting: BGB combination, concentration series, at 5 µM.
Setting [29] is: cisplatin combination, concentration series, at 5 µM.
The mark [30] stands for this setting: measured here: combo with BGB IC20, at 0.5 µM.
Where [31] appears, read: measured here: combo with cisplatin IC20, at 0.5 µM.
Setting [32] is: measured here: with BGB IC20 combination, at 0.5 µM.
Setting [33] is: measured here: with cisplatin IC20 combination, at 0.5 µM.

Chain of NAD(+) hydrolase SARM1 (Homo sapiens) (Q6SZW1 whole entry, looked up): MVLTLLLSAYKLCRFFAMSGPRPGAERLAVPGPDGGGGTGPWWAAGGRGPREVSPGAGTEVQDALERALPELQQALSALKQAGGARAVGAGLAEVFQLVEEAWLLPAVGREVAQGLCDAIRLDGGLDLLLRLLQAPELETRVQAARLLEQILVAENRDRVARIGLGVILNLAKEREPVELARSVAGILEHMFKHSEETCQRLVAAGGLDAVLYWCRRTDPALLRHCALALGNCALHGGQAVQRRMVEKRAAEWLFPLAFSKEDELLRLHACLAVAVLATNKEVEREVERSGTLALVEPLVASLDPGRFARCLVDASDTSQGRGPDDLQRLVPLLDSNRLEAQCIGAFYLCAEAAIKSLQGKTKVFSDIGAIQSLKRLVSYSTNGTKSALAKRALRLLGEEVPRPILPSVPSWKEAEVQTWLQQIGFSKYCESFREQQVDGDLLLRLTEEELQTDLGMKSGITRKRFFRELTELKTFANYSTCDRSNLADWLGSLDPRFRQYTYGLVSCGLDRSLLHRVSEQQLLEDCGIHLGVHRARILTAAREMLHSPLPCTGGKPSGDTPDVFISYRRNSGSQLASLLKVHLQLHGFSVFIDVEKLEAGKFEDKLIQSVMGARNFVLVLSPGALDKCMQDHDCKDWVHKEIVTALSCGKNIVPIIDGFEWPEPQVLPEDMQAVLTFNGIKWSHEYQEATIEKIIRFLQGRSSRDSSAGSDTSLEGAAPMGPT
Chain of Mitogen-activated protein kinase 7 (Homo sapiens) (Q13164 whole entry, looked up, the tested form may be a part): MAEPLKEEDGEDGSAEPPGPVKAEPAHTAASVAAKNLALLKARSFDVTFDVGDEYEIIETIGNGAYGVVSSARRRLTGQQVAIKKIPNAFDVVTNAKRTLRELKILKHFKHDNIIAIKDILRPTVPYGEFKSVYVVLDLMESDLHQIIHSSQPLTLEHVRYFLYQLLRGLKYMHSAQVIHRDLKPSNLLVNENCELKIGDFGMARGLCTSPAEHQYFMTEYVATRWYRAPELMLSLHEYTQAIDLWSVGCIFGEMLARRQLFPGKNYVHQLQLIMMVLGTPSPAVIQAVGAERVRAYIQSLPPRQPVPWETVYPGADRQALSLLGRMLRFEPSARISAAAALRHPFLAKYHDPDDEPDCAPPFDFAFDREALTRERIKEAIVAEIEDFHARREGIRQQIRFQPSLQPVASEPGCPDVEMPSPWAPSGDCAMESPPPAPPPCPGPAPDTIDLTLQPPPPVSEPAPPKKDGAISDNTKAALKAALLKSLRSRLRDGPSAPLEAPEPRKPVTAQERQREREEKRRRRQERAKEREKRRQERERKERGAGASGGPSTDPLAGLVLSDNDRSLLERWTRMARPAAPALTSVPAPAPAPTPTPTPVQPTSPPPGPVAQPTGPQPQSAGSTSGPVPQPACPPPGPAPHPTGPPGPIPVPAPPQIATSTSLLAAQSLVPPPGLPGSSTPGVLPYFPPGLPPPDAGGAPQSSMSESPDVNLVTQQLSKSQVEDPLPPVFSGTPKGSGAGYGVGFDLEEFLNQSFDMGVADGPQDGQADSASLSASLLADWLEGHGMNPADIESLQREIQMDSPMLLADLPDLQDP

As usually defined, the inhibition is the change of the read-out against control, counted positive when it falls. As to `O=C(/C=C/c1cccc(S(=O)(=O)Nc2ccccc2)c1)NO`, the inhibition in assay [1] (at 0.5 µM) is 31.6% (inactive); in [1] (setting [19]), -40%; in assay [1] (setting [20]) it was 39.8%; in assay [1] (setting [21]) it was 99.9%; in assay [2] (at 0.5 µM), -17% (inactive); in assay [2] (setting [22]) it was -63.8%. Also, the inhibition in assay [2] (setting [23]) was 6.33%; in assay [3] (at 0.5 µM), 86.6% (active); in assay [3] (setting [24]), 88.4%; in [3] (setting [25]) it was 99%; in assay [4] (at 0.5 µM), 41% (inactive); in [4] (setting [26]) it was -3.28%. Also, the inhibition is 9.18% in assay [4] (setting [27]); 37.4% (inactive) in [5] (at 0.5 µM); 58.7% in [5] (setting [20]); 105% in assay [5] (setting [21]); 99.6% in assay [6] (setting [28]); 41.8% (inactive) in assay [6] (at 0.5 µM). For the same compound, the inhibition in assay [6] (setting [29]) is 120%; in [7] (at 0.5 µM), 31.9% (inactive); in assay [7] (setting [30]), 38.1%; in assay [7] (setting [31]) it was 9.25%; in assay [8] (at 0.5 µM), 90.5% (active); in assay [8] (setting [32]), 88.7%. The inhibition in [8] (setting [33]) is 91.2%; in assay [8] (single agent, at 0.05 µM), -2.13%; in assay [8] (single agent, at 5 µM), 85.5%.
With `COc1ccccc1N1CCN(CCN(C(=O)C2CCCCC2)c2ccccn2)CC1`, the period change in assay [9] is -0.085 h (inactive). The inhibition in [10] was -3% (inactive). The fluorescence ratio (interference) in assay [11] is 1 (inactive). For the same compound, the call in assay [12] was inactive. The z-score in assay [13] was -1.04 (inactive).
As for `Clc1ccc2c(N3CCN(CCCN4CCN(c5ccnc6cc(Cl)ccc56)CC4)CC3)ccnc2c1`, the z-score in [13] was -0.6 (inactive).
As to `C[Se]CCC(N)C(=O)O` (stereo not given), the remaining NAD in assay [14] is 10 nM (inactive).
One may read the viability as a per cent measure of how many cells are alive, often set against a control. Consider `CO[C@H]1/C=C/O[C@@]2(C)Oc3c(C)c(O)c4c(O)c(c(/C=N/N5CCN(C)CC5)c(O)c4c3C2=O)NC(=O)/C(C)=C\C=C\[C@H](C)[C@H](O)[C@@H](C)[C@@H](O)[C@@H](C)[C@H](OC(C)=O)[C@@H]1C`, for which, in assay [15], the survival was 9.5 (inactive). Further, in [16], the parasite load remaining was 95.1% (inactive) and 71.6% (inactive) and 41.3% (inactive); the viability is 99.1% and 71.9% and 96.5%. The remaining NAD in assay [14] was 10 nM (inactive). Further, the luciferase signal in assay [17] is 44 AU (inactive). Moreover, the z-score in assay [13] is 1.12 (inactive).
For `COc1nccc(-c2c(-c3ccc(F)cc3)ncn2C2CCNCC2)n1`, in assay [18], the liver cell % of control is 89.2% and 92.3% and 100%; the parasite % of control is 45.1% (inactive) and 35% (inactive) and 41.5% (inactive).
Consider `Cn1c(=O)n(-c2ccc(C(C)(C)C#N)cc2)c2c3cc(-c4cnc5ccccc5c4)ccc3ncc21`, for which, in assay [18], the liver cell % of control is 79.1% and 72.9%; the parasite % of control was 288% (inactive) and 494% (inactive) and 6.49% (inactive).
Consider `Cc1nc(N)ncc1-c1nc(N2CCOCC2)c2sc(C(C)(C)O)cc2n1`, for which, in assay [18], the liver cell % of control was 78.4% and 78.6% and 93.7%; the parasite % of control was 406% (inactive) and 544% (inactive) and 660% (inactive).
Turning to `c1cc(OCCN2CCCCC2)cc(-c2n[nH]c3ccc(-c4ncn[nH]4)cc23)c1`, in assay [18], the liver cell % of control was 77.7% and 82.4% and 94%; the parasite % of control was 63.2% (inactive) and 149% (inactive) and 87% (inactive).
Consider `O=C(CCCCCCNC(=O)c1cnc(N(c2ccccc2)c2ccccc2)nc1)NO`, for which the inhibition in [1] (at 0.5 µM) is -2.12% (inactive) and -15.9% (inactive); in assay [1] (setting [19]), -29.1% and -24.9%; in [1] (setting [20]), 6.1% and -31.8%; in [1] (setting [21]), 84.8% and 59.4%; in [2] (at 0.5 µM), -71.5% (inactive) and -77.4% (inactive); in [2] (setting [22]), -57.1% and -110%. In addition, the inhibition was -110% and -74.1% in assay [2] (setting [23]); 1.23% (inactive) and -11.6% (inactive) in assay [3] (at 0.5 µM); -8.85% and -13.2% in assay [3] (setting [24]); 14.2% and -7.98% in assay [3] (setting [25]); 1.59% (inactive) and 9.83% (inactive) in [4] (at 0.5 µM); -25.2% and -41.7% in [4] (setting [26]). Also, the inhibition was -17.6% and -12.7% in assay [4] (setting [27]); -17.5% (inactive) and -17% (inactive) in assay [5] (at 0.5 µM); -3.75% and -9.43% in assay [5] (setting [20]); 74.7% and 60.9% in assay [5] (setting [21]); 47.7% and 28.3% in assay [6] (setting [28]); 1.98% (inactive) and -9.53% (inactive) in assay [6] (at 0.5 µM). Also, the inhibition in assay [6] (setting [29]) is 66.1% and 58.6%; in assay [7] (at 0.5 µM), -18.3% (inactive) and 0.04% (inactive); in assay [7] (setting [30]), -21.3% and 12.4%; in assay [7] (setting [31]), -18.3% and -8.91%; in [8] (at 0.5 µM) it was -14% (inactive) and -9.25% (inactive); in [8] (setting [32]), -11% and -28.2%. For the same compound, the inhibition in [8] (setting [33]) was -17.4% and -1.39%; in assay [8] (single agent, at 0.05 µM), -31.8% and -21.9%; in assay [8] (single agent, at 5 µM), 89.1% and 74.4%.
